Results with a measured potency or affinity are listed apart. Records with an inconclusive call do not appear. Values without a mark were called inactive. The rule behind the calls is not given here.

The first assay is described as follows: IGROV1 cell killing – plate reader, dry powder samples, PAX8 inhibitor project, dose response (AID 743043).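 Note: more negative means fewer viable cells or more cytotoxicity.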 The following applies: IGROV1 ovarian cancer cell cytotoxicity; series mostly up to 35 µM; activity change, negative = cytotoxicity: at the top concentration.
`CN(C)CC#Cc1ccc([C@@H]2[C@H](CO)N3CCCCN(C(=O)Nc4ccc(F)cc4)C[C@@H]23)cc1`: the “activity change, negative = cytotoxicity” value was -1.25%.

Turning to `C[C@H](CO)N1C[C@H](C)[C@@H](CN(C)C(=O)Nc2ccnc(N3CCOCC3)c2)OCc2cnnn2CCCC1=O`, the “activity change, negative = cytotoxicity” value was 10.2%.

`CO[C@@H]1CN(C)C(=O)c2cc(NC(=O)c3nc4ccccc4s3)ccc2OC[C@H](C)NC[C@H]1C`: the “activity change, negative = cytotoxicity” value was -15.6% [at 30 µM].

A short description of a further assay: OVCAR-3 cell viability loss – plate reader, dry powder samples, PAX8 inhibitor project, dose response (AID 743044). The following applies: NIH:OVCAR-3 ovarian cancer cell viability; max activity: at 35 µM, stronger effect = lower value unless noted; series mostly up to 50 µM; activity change, negative = cytotoxicity: at the top concentration.
With `CN(C)CC#Cc1ccc([C@@H]2[C@H](CO)N3CCCCN(C(=O)Nc4ccc(F)cc4)C[C@@H]23)cc1`, the max activity was 29.4% [at 0.26 µM, stronger effect = lower value].

On to `C[C@H](CO)N1C[C@H](C)[C@@H](CN(C)C(=O)Nc2ccnc(N3CCOCC3)c2)OCc2cnnn2CCCC1=O`, for which the max activity was 8.36% [at 0.26 µM, stronger effect = lower value].

Regarding `CO[C@@H]1CN(C)C(=O)c2cc(NC(=O)c3nc4ccccc4s3)ccc2OC[C@H](C)NC[C@H]1C`, the max activity was -38.8% [at 30 µM, stronger effect = lower value].

The nature of a further assay: toxicity toward immortalized ovarian surface epithelium – cell-based, plate reader, dry powder samples, cytotoxicity control for PAX8 inhibitor project, dose response (AID 743045).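 Note: 0% = neutral control median and -100% = positive control median; more negative values mean more cell killing.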 The following applies: IOSE-T80 ovarian epithelial cells; series mostly up to 35 µM; activity change, negative = cytotoxicity: at the top concentration.
On to `Cc1ccc(-c2ccc([C@@H]3[C@H](CO)N4CCCCN(C(=O)Nc5cccc(F)c5)C[C@@H]34)cc2)cc1`, for which the “activity change, negative = cytotoxicity” value was 12.9% [at 16 µM].

With `CN(C)CC#Cc1ccc([C@@H]2[C@H](CO)N3CCCCN(C(=O)Nc4ccc(F)cc4)C[C@@H]23)cc1`, the “activity change, negative = cytotoxicity” value was -10.4%.

Turning to `C[C@H](CO)N1C[C@H](C)[C@@H](CN(C)C(=O)Nc2ccnc(N3CCOCC3)c2)OCc2cnnn2CCCC1=O`, the “activity change, negative = cytotoxicity” value is 11.1%.

`CO[C@@H]1CN(C)C(=O)c2cc(NC(=O)c3nc4ccccc4s3)ccc2OC[C@H](C)NC[C@H]1C`: the “activity change, negative = cytotoxicity” value is -9.73% [at 30 µM].

A short description of the next assay: OVCAR8 cell viability loss – plate reader, dry powder samples, PAX8 project, dose response (AID 743197). The following applies: series mostly up to 35 µM; activity change, negative = cytotoxicity: at the top concentration.
Consider `CN(C)CC#Cc1ccc([C@@H]2[C@H](CO)N3CCCCN(C(=O)Nc4ccc(F)cc4)C[C@@H]23)cc1`, for which the “activity change, negative = cytotoxicity” value is 0.213%.

Take `C[C@H](CO)N1C[C@H](C)[C@@H](CN(C)C(=O)Nc2ccnc(N3CCOCC3)c2)OCc2cnnn2CCCC1=O`: the “activity change, negative = cytotoxicity” value is 11.3%.

In the case of `CO[C@@H]1CN(C)C(=O)c2cc(NC(=O)c3nc4ccccc4s3)ccc2OC[C@H](C)NC[C@H]1C`, the “activity change, negative = cytotoxicity” value was -7.79% [at 30 µM].
